The text below walks through data of PubChem BioAssay AID720609 (Broad Institute, 2013).

Molecules are shown by their SMILES. Potency and affinity values are given separately. The source made the active and inactive calls.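 Rule for the calls: active = viability signal falls with a fitted half-maximal concentration at or below a set limit at all three treatment times; inconclusive = treatment times disagree, or a flat partial drop, or poor fit; inactive = inactive at every treatment time.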

A short description of the experiment: cytotoxicity in HeLa cervical cancer cells – cell-based, CellTiter-Glo ATP luminescence, 8-48 h, dry powder, mechanism study for HRAS target identification, late-stage follow-up (AID 720609). For orientation: ATP-based viability assays read luminescence as a measure of living cells.

Turning to `Cc1onc(C(=O)N2CCN(C(c3ccncc3)c3ccncc3)CC2)c1[N+](=O)[O-]`, the call was inactive.

For the compound `CCC(=O)N(c1ccc(OC)c(Cl)c1)C(C(=O)NCCc1ccccc1)c1cccs1` (configuration not stated), the result was inactive.
